{"source": "paper PMC10954555"}
{"biological_target": "Protein lin-37 homolog (UniProt Q96GY3)", "sequence (Q96GY3 whole entry)": "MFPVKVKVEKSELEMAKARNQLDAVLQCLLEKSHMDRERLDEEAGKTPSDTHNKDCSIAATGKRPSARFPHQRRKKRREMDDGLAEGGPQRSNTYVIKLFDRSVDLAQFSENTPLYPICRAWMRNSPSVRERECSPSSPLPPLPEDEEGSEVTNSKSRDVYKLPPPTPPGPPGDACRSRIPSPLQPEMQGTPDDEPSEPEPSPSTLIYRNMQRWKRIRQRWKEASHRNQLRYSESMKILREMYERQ", "test": "cross-linking mass spectrometry; other"}
{"substance": "Protein lin-9 homolog, Q5TKA1", "listed as a hit": "yes"}
{"substance": "Protein lin-52 homolog, Q52LA3", "listed as a hit": "yes"}
{"substance": "Protein lin-54 homolog, Q6MZP7", "listed as a hit": "yes"}
{"biological_target": "Transcriptional repressor p66-beta (UniProt Q8WXI9)", "sequence (Q8WXI9 whole entry)": "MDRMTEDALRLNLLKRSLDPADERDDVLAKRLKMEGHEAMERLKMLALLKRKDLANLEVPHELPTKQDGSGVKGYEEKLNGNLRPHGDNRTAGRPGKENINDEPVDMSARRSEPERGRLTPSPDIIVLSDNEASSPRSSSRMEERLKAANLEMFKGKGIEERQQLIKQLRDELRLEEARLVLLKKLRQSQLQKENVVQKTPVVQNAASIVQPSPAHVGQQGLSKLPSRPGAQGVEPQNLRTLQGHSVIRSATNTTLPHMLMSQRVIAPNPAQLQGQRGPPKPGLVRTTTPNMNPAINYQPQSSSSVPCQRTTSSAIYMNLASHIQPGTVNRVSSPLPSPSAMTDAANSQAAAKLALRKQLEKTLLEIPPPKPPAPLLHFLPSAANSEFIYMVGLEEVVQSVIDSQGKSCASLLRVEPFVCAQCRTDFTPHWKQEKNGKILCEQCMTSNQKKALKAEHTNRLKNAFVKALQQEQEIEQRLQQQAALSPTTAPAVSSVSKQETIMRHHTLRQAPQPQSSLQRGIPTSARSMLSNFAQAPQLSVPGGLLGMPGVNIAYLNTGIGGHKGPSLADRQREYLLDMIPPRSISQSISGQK", "test": "other; cross-linking mass spectrometry; other"}
{"substance": "ATP-dependent chromatin remodeler CHD4, Q14839", "listed as a hit": "yes"}
{"substance": "Metastasis-associated protein MTA2, O94776", "listed as a hit": "yes"}
{"substance": "Transcriptional repressor p66-alpha, Q86YP4", "listed as a hit": "yes"}
